Source: ChEMBL document CHEMBL4513216, “Probing the Open Global Health Chemical Diversity Library for Multistage-Active Starting Points for Next-Generation Antimalarials” (ACS Infect Dis, 2020)
Hit rate of the full screen: of about 68,000 compounds, about 2,700 (4%) showed an effect of 50% or more. Shown is part of a subset that was picked to be rich in strong results.

system: Plasmodium berghei; test: Screen against P. berghei liver stage (PbLuc), transformed with Luciferase, at 2uM; assay type: functional, HepG2; details: tested at 2 uM

Row | SMILES | INHIBITION
1 | COc1cccc(CN2CCCCCC2c2cccs2)c1O (stereo not drawn) | 4.47%
2 | Cc1ccc(C(=O)N(C)CC(=O)Nc2cccc(C)n2)cn1 | 23.76%
3 | COc1cccc(CC(=O)N2CCc3ncnc(NCCO)c3CC2)c1 | 52.98%
4 | COc1ncccc1CNCc1c(C(C)C)nn(C)c1N(C)C | 43.28%
5 | CC(Nc1ccn(Cc2ccccn2)n1)C(=O)NC(C)(C)C (stereo not drawn) | -48.1%
6 | COc1cccc(CN2CCC3(COCc4cnc(N(C)C)nc43)C2)c1 (stereo not drawn) | 23.93%
7 | Cn1cnnc1C1CCN(c2nc3ccccc3o2)CC1 | 53.81%
8 | Cc1ccc(S(=O)(=O)NCc2cccc(C(=O)N3CCCC3)c2)cc1F | 47.84%
9 | CCC[C@@H]1CN(Cc2c[nH]c(CC3CCCC3)n2)C[C@H]1C(=O)O | 5.93%
10 | O=C1CSC(c2ccncc2)c2c[nH]nc2N1 (stereo not drawn) | 76.13%
11 | COc1ccc(CC(=O)N2CCN(Cc3ccco3)C[C@@H]2C)cc1 | 19.69%
12 | O=C(NCC1CC1)C1CN(C(=O)c2ccco2)CC12CCOCC2 (stereo not drawn) | 14.39%
13 | O=C(NCCCN1CCN(c2ncccn2)CC1)Nc1ccccn1 | 7.62%
14 | Cc1cccc(N2CCC3(CCCN(C(=O)c4cccnc4)C3)C2)n1 (stereo not drawn) | -37.2%
15 | CC(C)c1cc(N[C@@H](CO)C(N)=O)n2nccc2n1 | 50.42%
16 | CC(=O)N1CCN(C(=O)c2ccc3ccn(C)c3c2)CC1 | -58.53%
17 | CNC(=O)C(C)CN(C)C(=O)Nc1cc(F)cc(Br)c1 (stereo not drawn) | -0.47%
18 | Cc1nnc(C(C)NCC2(c3ccc(F)cc3)CCCCC2)o1 (stereo not drawn) | -55.34%
19 | CCn1cnnc1C1CCN(C(=O)c2c(C)oc(C)c2C)CC1 | -11.32%
20 | Cc1nc(CCCNC(=O)C2CC(=O)N(C3CC3)C2)sc1C (stereo not drawn) | -52.42%
21 | Cc1nnc(CNC(C)c2cc(C)c(F)c(C)c2)s1 (stereo not drawn) | 31.51%
22 | COc1ccc(C[C@H]2CN(C(=O)c3ncccn3)CC[C@@H]2OC)cc1 | 33.74%
23 | O=C(C1CC1)N1CCC[C@]2(C[C@@H](OCc3ccncc3)CO2)C1 | 2.4%

Row | SMILES | INHIBITION
24 | Cc1cn(CC(=O)NC2CCC3(CC2)OCCO3)c2ccccc12 | 70.17%
25 | CC(C)NC(=O)CNC(=O)C12CCC(=O)N1c1cc(Cl)ccc1S2 (stereo not drawn) | 62.51%
26 | CN(Cc1cccs1)C(=O)c1ccc(=O)n(C)c1 | 7.67%
27 | CCn1ccnc1C1CCCN(C(=O)c2sc(C)nc2C)C1 (stereo not drawn) | 58.56%
28 | CNC(=O)c1ccc(OC)c(NCc2ncc(-c3cccs3)o2)c1 | 2.67%
29 | COC(=O)[C@@H]1Cc2ncn(C)c2CN1S(=O)(=O)Cc1ccccc1 | 26.55%
30 | CCc1ncc(C(=O)N2CCN(C(=O)COc3ccccc3)CC2)cn1 | -28.5%
31 | O=C(Nc1cccc(CNCc2cccs2)c1)C1CCCC1 | -5.15%
32 | COc1ccccc1Oc1ncccc1CNC(=O)[C@H](N)CC(C)(C)C | 62.39%
33 | O=C(NCc1cc(C2CC2)n(C2CCCC2)n1)C1CC1 | 14.47%
34 | CC1(C)CC1(C(=O)N1CC(c2cccnc2)C1)c1ccccc1F (stereo not drawn) | 14.82%
35 | CC(C)CCS(=O)(=O)N1CCCC(c2nncn2C(C)C)C1 (stereo not drawn) | -108.93%
36 | O=S1(=O)COCCN1Cc1ccc(Cl)c(Cl)c1 | -31.95%
37 | COCC1CC2(CCN(Cc3ccccn3)CC2)CN1c1ncccn1 (stereo not drawn) | -23.78%
38 | O=C1NC[C@@]2(C(=O)O)CN(Cc3cccc(Oc4ccccc4)c3)C[C@@H]12 | 24.55%
39 | Cc1ccnn1CC(=O)N(C)Cc1ccc(-n2cccn2)cc1 | 18.76%
40 | Cn1cc(CNCCNc2ncc(Cl)cc2Cl)cn1 | -12.84%
41 | O=S(=O)(Cc1ccccc1CN1CC[C@H](CO)[C@H](O)C1)c1ccccc1 | 48.21%
42 | N#Cc1ccc(NCc2cccc(COC3CCOCC3)c2)nc1 | 66.24%
43 | COCC1CN(Cc2ccoc2)Cc2nn(C)cc21 (stereo not drawn) | 17.69%
44 | c1cnc(N2CCCC(c3cc4cccnc4[nH]3)C2)nc1 (stereo not drawn) | 14.47%
45 | CSCc1cccc(NC(=O)N2CCC(N3CC=CC3)C2)c1 (stereo not drawn) | -18.09%
46 | CC(NC(=O)COc1nc(C(C)(C)C)no1)c1ccco1 (stereo not drawn) | 1.22%

Row | SMILES | INHIBITION
47 | Cc1cc(C(F)(F)F)nn1CCNC(=O)C(C)n1ccnc1C(C)C (stereo not drawn) | -4.93%
48 | Cc1cnc(N2CC[C@@H]3O[C@@H](COCc4ccccn4)CC[C@@H]32)nc1 | -7.26%
49 | c1ccc2c(c1)SCCC2NCc1ccc(N2CCOCC2)cc1 (stereo not drawn) | 15.16%
50 | O=C(CCc1ncc(-c2ccc(F)cc2)o1)NCCN1CCOCC1 | -45.79%
51 | CCS(=O)(=O)c1ccc(N2CCC(NC(C)=O)CC2)cc1 | -0.54%
52 | O=C(Cc1cccs1)N1CCOCC1c1ccccc1 (stereo not drawn) | -26.81%
53 | Cc1ccc(C(=O)NCCN2CCOCC2)cc1N(C)S(C)(=O)=O | 70.2%
54 | Cc1cc(C)c2[nH]c(C(=O)NCCN3CCNC3=O)c(C)c2c1 | 8.76%
55 | C[C@H]1C[C@H]2CN(S(=O)(=O)c3ccc(F)cc3)CC[C@H]2O1 | 47.42%
56 | CCN(CC)C(=O)[C@@H]1C[C@@H](n2cc(-c3ccccn3)nn2)CN1 | 38.67%
57 | CC(C)c1ccc(C(CN)N2CCc3sccc3C2)cc1 (stereo not drawn) | 11.74%
58 | CCc1cc(=O)n(CC(=O)N2CCCC2)c(-c2ccc(F)cc2)n1 | 22.13%
59 | Cc1ccc(CN2C[C@H]3CN(Cc4ccccc4Cl)CCN3C2=O)cc1 | 40.83%
60 | CN(Cc1ccc(F)cc1)CC1(O)CCN(C(=O)c2cccs2)C1 (stereo not drawn) | -27.04%
61 | O=C(c1ccc(Cl)cc1)N1CCC(N2CCCNC2=O)CC1 | 27.54%
62 | CC1(C)[C@@H]2CC=C(CN3CCCn4nc(C(=O)O)cc4C3)[C@H]1C2 | -17.07%
63 | Cc1ccc(-n2cc(C(=O)N3CCCC(n4cccn4)C3)nn2)cc1 (stereo not drawn) | 18.59%
64 | CC(C)NC(=O)c1nnn(-c2cccc(C(F)(F)F)c2)c1N | 50.54%
65 | O=C(NCc1cnc2n1CCN(Cc1ccoc1)C2)c1ccno1 | 42.64%
66 | Cc1ncsc1CN1Cc2cn(C)nc2C(COCC2CC2)C1 (stereo not drawn) | -64.59%
67 | O=C(Cc1cccnc1)NCCSc1ccccc1F | -10.89%
68 | CC(C)(C)CC(=O)N1CC[C@@H]2[C@H](CC1)N(S(C)(=O)=O)CCS2(=O)=O | -16.93%
